In PubChem BioAssay (NCATS):
Results filed as inconclusive are left out. Where a call stands in place of a potency, no number is given. The source made the active and inactive calls. Unless noted, calls follow the shape of the dose curve; as a rule, active = well fitted curve in the direction sought with a large enough effect; inconclusive = small, poorly fitted or top-dose-only effect, or another doubt; inactive = no such curve, though single readings can be large; an effect the other way counts as inactive or inconclusive.

Legend:
[1] = target: Glucocorticoid receptor (Homo sapiens) (UniProt P04150); assay: GR-GFP Redistribution (AID 450;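 active = compounds whose dose series gives a full or clear partial fitted curve of increased nuclear translocation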; also: potency is read from the fitted curve at half-maximal effect); conditions: U2OS GR-GFP nuclear translocation, laser cytometry, 2 h
Glucocorticoid receptor (Homo sapiens), sequence (P04150 whole entry, looked up, the tested form may be a part): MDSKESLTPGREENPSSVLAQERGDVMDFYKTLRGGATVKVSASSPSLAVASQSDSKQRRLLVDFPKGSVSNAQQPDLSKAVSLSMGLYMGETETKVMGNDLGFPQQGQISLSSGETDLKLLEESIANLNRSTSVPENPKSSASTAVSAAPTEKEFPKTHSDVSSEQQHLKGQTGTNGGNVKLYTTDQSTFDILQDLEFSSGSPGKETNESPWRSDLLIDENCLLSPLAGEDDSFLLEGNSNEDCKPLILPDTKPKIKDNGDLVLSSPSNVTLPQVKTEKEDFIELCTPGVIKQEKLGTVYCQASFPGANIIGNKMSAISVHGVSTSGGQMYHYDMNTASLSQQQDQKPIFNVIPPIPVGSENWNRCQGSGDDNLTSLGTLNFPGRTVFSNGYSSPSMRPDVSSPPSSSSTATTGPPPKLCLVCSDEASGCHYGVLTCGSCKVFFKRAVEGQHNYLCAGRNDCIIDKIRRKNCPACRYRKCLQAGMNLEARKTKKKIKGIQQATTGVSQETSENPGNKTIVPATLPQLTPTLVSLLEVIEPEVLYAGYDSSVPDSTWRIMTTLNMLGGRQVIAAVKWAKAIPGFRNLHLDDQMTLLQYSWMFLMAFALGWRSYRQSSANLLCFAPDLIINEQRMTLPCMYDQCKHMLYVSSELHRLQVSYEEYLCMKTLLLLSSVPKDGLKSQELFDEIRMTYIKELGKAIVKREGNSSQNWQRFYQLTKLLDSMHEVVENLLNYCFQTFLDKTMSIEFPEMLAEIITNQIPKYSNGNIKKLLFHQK

[2] = target: Glucocorticoid receptor (Homo sapiens) (UniProt P04150); assay: GR-EFC Redistribution (AID 451; calls by dose curve; also: potency is read from the fitted curve at half-maximal effect); conditions: CHO-K1 GR-EFC translocation, beta-gal luminescence, 2 h
How it was run: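 Translocation of GR-ED fusion to nuclear EA restores b-gal, read by luminescence after 1 h room-temperature detection. Engineered CHO-K1 biosensor cells, 1,000/well, exposed 2 h at 37 C to titrations up to 46 uM final.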

[3] = target: Mitogen-activated protein kinase 10 (Mus musculus) (UniProt Q61831); assay: JNK3 AlphaScreen Assay (AID 530; active = well fitted curve in either direction with a large enough effect, not every such curve was filed as active;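 also: kinase came from lysate of stimulated human HepG2 cells; signal reports phosphorylation of biotinylated GST-cJun 1-79 at Ser73 with 10 µM ATP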)
How it was run: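 Compound titrations were preincubated 15 minutes at room temperature with substrate, antibody and pre-activated JNK3-containing HepG2 lysate. Reactions were started with 10 uM ATP and stopped with EDTA-containing bead buffer for AlphaScreen detection.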

[4] = target: 3',5'-cyclic-AMP phosphodiesterase 4B (Homo sapiens) (UniProt Q07343); assay: qHTS Assay for Inhibitors of PDE-IV (AID 607; active = well fitted activation curve with a large enough effect in the main read-out, with a control signal flat, not every such curve was filed as active)
3',5'-cyclic-AMP phosphodiesterase 4B (Homo sapiens), sequence (Q07343 whole entry, looked up): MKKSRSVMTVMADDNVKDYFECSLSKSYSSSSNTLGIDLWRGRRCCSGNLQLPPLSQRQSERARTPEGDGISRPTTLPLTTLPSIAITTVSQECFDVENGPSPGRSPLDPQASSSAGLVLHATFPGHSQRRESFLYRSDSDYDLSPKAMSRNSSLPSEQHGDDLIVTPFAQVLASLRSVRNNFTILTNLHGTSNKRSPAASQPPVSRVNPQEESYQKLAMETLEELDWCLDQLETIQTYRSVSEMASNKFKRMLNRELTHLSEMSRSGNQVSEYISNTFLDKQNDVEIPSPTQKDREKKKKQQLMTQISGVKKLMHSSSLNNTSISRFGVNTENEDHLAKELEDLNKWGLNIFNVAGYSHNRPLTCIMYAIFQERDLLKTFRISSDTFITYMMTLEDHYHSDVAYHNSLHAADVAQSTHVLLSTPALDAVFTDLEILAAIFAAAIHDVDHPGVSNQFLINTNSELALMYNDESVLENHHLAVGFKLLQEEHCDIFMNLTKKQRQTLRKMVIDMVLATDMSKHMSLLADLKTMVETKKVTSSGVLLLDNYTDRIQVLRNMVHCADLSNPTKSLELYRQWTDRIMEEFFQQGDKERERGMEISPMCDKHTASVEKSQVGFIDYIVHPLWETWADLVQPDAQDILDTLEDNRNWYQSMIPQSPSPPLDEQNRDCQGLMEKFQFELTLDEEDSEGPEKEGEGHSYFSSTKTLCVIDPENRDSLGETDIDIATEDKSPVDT
How it was run: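 Live HEK293 cells with a modified cyclic nucleotide-gated (CNG) channel report intracellular cAMP via membrane-potential dye fluorescence (ex 535/em 590 nm). Endogenous PDE-IV was targeted. Compounds were tested at up to 22.9 uM final; RO 20-1724 100 uM served as control.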

[5] = qHTS Assay for Lipid Storage Modulators (AID 1519; calls by dose curve); conditions: Drosophila S3 cells, BODIPY lipid droplet/cell ratio, laser cytometry, cells loaded with oleic acid
How it was run: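 Cells seeded at 5,000 per well were treated with compounds over a concentration series and loaded with oleic acid (400 uM, as added). Lipid droplet fluorescence (488 nm excitation, 500-530 nm channel) was read by laser-scanning cytometry and normalized to 20 uM Triacsin C.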

[6] = target: Ubiquitin carboxyl-terminal hydrolase 1 (Homo sapiens) (UniProt O94782); assay: Inhibitors of USP1/UAF1: Pilot qHTS (AID 504865);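 also: rhodamine fluorescence freed from ubiquitin-rhodamine substrate followed over time; top concentration of the series differs between compounds; nearly all actives have a fitted effect of over 35% in size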
Ubiquitin carboxyl-terminal hydrolase 1 (Homo sapiens), sequence (O94782 whole entry, looked up): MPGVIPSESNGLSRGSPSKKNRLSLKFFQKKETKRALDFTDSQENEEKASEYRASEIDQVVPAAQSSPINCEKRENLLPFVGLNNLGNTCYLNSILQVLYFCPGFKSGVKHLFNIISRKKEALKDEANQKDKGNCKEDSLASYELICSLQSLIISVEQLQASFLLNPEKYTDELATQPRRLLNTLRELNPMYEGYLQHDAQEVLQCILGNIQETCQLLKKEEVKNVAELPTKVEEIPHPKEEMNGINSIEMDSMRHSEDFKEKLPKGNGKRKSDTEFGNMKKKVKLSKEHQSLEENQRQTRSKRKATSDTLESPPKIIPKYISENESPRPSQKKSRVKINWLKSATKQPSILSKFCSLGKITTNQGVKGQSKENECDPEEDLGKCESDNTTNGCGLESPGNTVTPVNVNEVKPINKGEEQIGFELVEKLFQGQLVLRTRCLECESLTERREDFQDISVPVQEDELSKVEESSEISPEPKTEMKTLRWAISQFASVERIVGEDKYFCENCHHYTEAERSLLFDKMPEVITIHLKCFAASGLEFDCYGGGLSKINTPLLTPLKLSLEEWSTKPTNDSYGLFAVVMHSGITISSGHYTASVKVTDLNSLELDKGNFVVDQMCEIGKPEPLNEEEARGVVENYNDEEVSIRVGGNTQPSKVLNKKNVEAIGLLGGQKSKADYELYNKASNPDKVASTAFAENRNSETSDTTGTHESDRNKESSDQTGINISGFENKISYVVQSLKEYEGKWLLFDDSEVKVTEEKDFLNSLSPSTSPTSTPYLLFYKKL
How it was run: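 Deubiquitinase activity followed as kinetic rhodamine fluorescence release from 150 nM Ub-Rho. 1 nM USP1/UAF1 with compound, after 15 min room-temperature preincubation, in HEPES pH 7.8 buffer containing TCEP, EDTA, BSA and Tween-20.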

[7] = target: DNA dC->dU-editing enzyme APOBEC-3G (Homo sapiens) (UniProt Q9HC16); assay: qHTS for inhibitors of Vif-A3G interactions: Validation (AID 588379)
DNA dC->dU-editing enzyme APOBEC-3G (Homo sapiens), sequence (Q9HC16 whole entry, looked up): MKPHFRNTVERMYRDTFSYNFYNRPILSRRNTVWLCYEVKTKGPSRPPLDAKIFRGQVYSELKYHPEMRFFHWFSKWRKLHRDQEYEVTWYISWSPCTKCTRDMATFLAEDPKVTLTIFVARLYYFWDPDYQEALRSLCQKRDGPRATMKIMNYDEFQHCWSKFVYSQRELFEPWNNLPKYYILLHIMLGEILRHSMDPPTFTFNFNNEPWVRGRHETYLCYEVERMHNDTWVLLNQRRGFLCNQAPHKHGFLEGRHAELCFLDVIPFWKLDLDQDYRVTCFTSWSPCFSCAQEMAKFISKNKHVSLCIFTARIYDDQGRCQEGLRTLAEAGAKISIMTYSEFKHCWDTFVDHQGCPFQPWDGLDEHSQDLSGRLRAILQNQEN
How it was run: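 HeLa cells stably expressing Vif and A3G-eYFP, 700 cells/well, incubated overnight at 37 deg C, then exposed to compound overnight at 37 deg C. Inhibition of Vif-mediated degradation read as increased yellow fluorescence (Ex 488/Em 500-530) by laser-scanning cytometry.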

[8] = system: Zika virus NS2B-NS3 protease; assay: Primary screen GU AMC qHTS for Zika virus inhibitors (AID 1347154); also: nearly all actives have a fitted effect of over 70% in size
How it was run: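 Fluorogenic AMC-substrate cleavage by noncovalent NS2B-NS3 protease complex (25 nM, pH 8.0 Tris buffer with Tween 20) followed for 15 minutes at room temperature (~20% conversion). Percent inhibition from ex340/em450 signal change, fitted by 4-parameter Hill equation.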

[9] = Primary qHTS for small molecule stabilizers of the endoplasmic reticulum resident proteome: Secreted ER Calcium Modulated Protein (SERCaMP) assay (AID 1508630)
How it was run: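 GLuc-SERCaMP-expressing SH-SY5Y cells, pretreated 16 h with compound, are challenged with thapsigargin to empty ER calcium stores; after 4 h, coelenterazine is added directly to the medium and luminescence is imaged.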

[10] = AP1 Signaling Pathway (AID 357; active = well fitted curve in either direction with a large enough effect, not every such curve was filed as active;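 also: ME-180 reporter cells stimulated with EGF at its EC50 level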)
How it was run: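 First, ME-180 AP-1-bla cells were cultured overnight at 37 °C in low-serum Opti-MEM. Next, titrated compounds with EC50 EGF were incubated 5 hours. Finally, CCF4 was added for 2.5 hours and the 460/530 nm ratio recorded.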

[11] = NFAT Signaling Pathway (AID 444; active = well fitted curve in either direction with a large enough effect, not every such curve was filed as active;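 also: carbachol stimulus at about its EC50 of 1 µM final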); conditions: Jurkat NFAT-bla M1, carbachol, beta-lactamase ratio, 5 h; at 17.2 µM (top of the series)
How it was run: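 Read-out: CCF4 FRET ratio (460 nm/530 nm) after 1 h RT dye loading, used for %activity and AC50 from titration series. Cells: Jurkat NFAT-β-lactamase/M1 line, treated with compound plus 1 uM carbachol for 5 h, 37 °C.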

[12] = Stat Signaling Pathway (AID 446; active = well fitted curve in either direction with a large enough effect, not every such curve was filed as active;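 also: ME-180 cervical cancer cells given 40 pM IL-6 alongside compound; SIE-controlled beta-lactamase reporter measured as 460/530 nm FRET emission ratio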)
How it was run: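 IL-6/STAT signaling read in ME-180 cells via an SIE beta-lactamase reporter. Stimulus was 40 pM IL-6 (its AC50) for 5 hrs, so both activation and inhibition register.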

[13] = measured here: cell count channel max response
[14] = measured here: lipid channel max response

**Q.** For CCCN1C[C@H](C)N([C@H](c2ccc(C(=O)N(CC)CC)cc2)c2cccc(OC)c2)C[C@H]1C, which Potency [1] is on record?
**A.** The Potency was > 46 µM (inactive).

**Q.** What about the Potency [2] of the same molecule?
**A.** Its Potency is > 46 µM (inactive).

**Q.** What about the outcome [3] of the same molecule?
**A.** The outcome was “inactive”.

**Q.** What about the Potency [4] of the same molecule?
**A.** The Potency was “inactive”.

**Q.** And the activity change, negative = inhibition ([5]; at 57.5 µM (top of the series))?
**A.** The activity change, negative = inhibition was 9.16% (inactive).

**Q.** What about the max response [5, 13] of the same molecule?
**A.** The max response was 26.5%.

**Q.** What about the max response [5, 14] of the same molecule?
**A.** Its max response is 30.1%.

**Q.** What about the Potency [6] of the same molecule?
**A.** The Potency was “inactive”.

**Q.** And the Potency [7]?
**A.** The Potency was “inactive”.

**Q.** And the Potency [8]?
**A.** Its Potency is “inactive”.

**Q.** What about the Potency [9] of the same molecule?
**A.** Its Potency is “inactive”.

**Q.** Which outcome [10] does the source give for c1cncc(C2=NCCC2)c1 here?
**A.** Its outcome is “inactive”.

**Q.** What about the activity change, negative = inhibition [11] of the same molecule?
**A.** The activity change, negative = inhibition was -0.876% (inactive).

**Q.** And the outcome [12]?
**A.** The outcome was “inactive”.

**Q.** And the Potency [1]?
**A.** The Potency was > 20.6 µM (inactive).

**Q.** And the Potency [2]?
**A.** The Potency was > 20.6 µM (inactive).

**Q.** And the outcome [3]?
**A.** Its outcome is “inactive”.

**Q.** And the Potency [4]?
**A.** Its Potency is “inactive”.

**Q.** And the activity change, negative = inhibition ([5]; at 25.7 µM (top of the series))?
**A.** The activity change, negative = inhibition was -0.221% (inactive).

**Q.** And the max response [5, 13]?
**A.** The max response was -18.1%.

**Q.** And the max response [5, 14]?
**A.** Its max response is -18.1%.

**Q.** And the Potency [6]?
**A.** The Potency was “inactive”.

**Q.** What about the Potency [8] of the same molecule?
**A.** The Potency was “inactive”.

**Q.** What about the Potency [9] of the same molecule?
**A.** Its Potency is “inactive”.

**Q.** What does the source list for CCN1C[C@]2(C)CC[C@H](O)[C@@]34C5C[C@@H]6[C@@H](OC)C[C@@](O)(C5[C@H]6O)[C@@H](CC23)[C@@H]14 (stereo partly drawn)?
**A.** activity change, negative = inhibition ([5]; at 57.5 µM (top of the series)): 1.68% (inactive); max response [5, 13]: -11.5%; max response [5, 14]: -11%; Potency [7]: inactive; Potency [8]: inactive; Potency [9]: inactive

**Q.** What does the source list for CC[N+](CC)(CCCNC1=CC(=O)C(NCCC[N+](CC)(CC)Cc2ccccc2)=CC1=O)Cc1ccccc1?
**A.** Potency [1]: > 46 µM (inactive); Potency [2]: > 46 µM (inactive); activity change, negative = inhibition ([5]; at 57.5 µM (top of the series)): 3.42% (inactive); max response [5, 13]: -5.38%; max response [5, 14]: -3.95%; Potency [7]: inactive; Potency [8]: inactive; Potency [9]: inactive
